Assay [1] can be described thus: ArunA_NOG_NeuritesPerNeuron: ArunA Biomedical's Neurite Outgrowth (NOG) Assay for Neurites Per Neuron (AID 2283758). The essentials: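 Differentiated human H9-derived neurons exposed to chemicals for 48 h from seeding, then stained with Hoechst and βIII-tubulin/DyLight 488. Automated imaging counted neurites (processes >10 um) per valid neuron; loss of signal versus DMSO scored.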

The nature of assay [2]: ArunA_NOG_BranchPointsPerNeurite: ArunA Biomedical's Neurite Outgrowth (NOG) Assay for Branch Points Per Neurite (AID 2283759). Summed up: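 Automated image analysis traced neurites (processes >10 um) from valid cell bodies after Hoechst and βIII-tubulin staining. hNN cells from H9 embryonic stem cells, 48 h exposure. Fitted bidirectionally against DMSO.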
Assay [3] has as its target Luciferin 4-monooxygenase (Photinus pyralis) (UniProt P08659). Put plainly: CCTE_Simmons_QuantiLum_inhib_2: CCTE's Firefly Luciferase Inhibition Assay, Simmons Lab (AID 2283767).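 For AC50: potency for inhibitors that lower luciferase luminescence relative to DMSO.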 The essentials: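 First, 5 ng purified luciferase in phosphate buffer with BSA is dispensed per well. Next, test chemicals (5 nM to 87.5 uM final, 0.5% DMSO) are added and incubated 30 min at 37C in darkness. Finally, luciferin reagent is injected and luminescence read kinetically.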

Assay [4] can be described thus: ACEA_AR_antagonist_AUC_viability: ACEA Biosciences xCELLigence Real-Time Cell Analysis on Androgen Receptor Antagonism for Viability (AID 2283776).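 Note: 22Rv1 human prostate cancer cells growing on impedance electrode plates; hits lower the growth signal relative to DMSO meaning cytotoxicity.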 Summed up: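 Impedance read-out (RT-CES): area under growth curve at 80 h post-dose, loss of signal scored vs DMSO baseline. 22Rv1 cells; 8-pt 1:4 series, top 100 uM final, ≤0.5% DMSO; biological duplicate.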
A short description of assay [5]: ACEA_AR_agonist_AUC_viability: ACEA Biosciences xCELLigence Real-Time Cell Analysis on Androgen Receptor Agonism for Viability (AID 2283775).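 For AC50: viability read 80 hours after compound addition.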 Summed up: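 22Rv1 cells; impedance growth kinetics; 8-pt 1:4 dilutions from 100 uM top final, ≤0.5% DMSO; n = 2; 80 h read; AUC viability, loss-of-signal vs DMSO.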
Assay [6] has as its system zebrafish Estrogen Receptor (ESR2B), gene 317733. Briefly: ATG_zfER2b_XSP1: Attagene TRANS-FACTORIAL Multi-Species (XSP1) HepG2 Assay for zebrafish Estrogen Receptor (ESR2B) (AID 2283773). The essentials: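 Medium contained 3 nM 6-alpha-fluorotestosterone. Reporter mRNA induction by exogenous zebrafish ER2b-Gal4 chimera was read 24 h post-dose in transiently transfected HepG2 cells, using RT-PCR, fluorescent labelling, HpaI digestion and capillary electrophoresis.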

For assay [7], the system named is frog Estrogen Receptor (ESR2), gene 100174814. Put plainly: ATG_frER2_XSP1: Attagene TRANS-FACTORIAL Multi-Species (XSP1) HepG2 Assay for frog Estrogen Receptor (ESR2) (AID 2283774). Summed up: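 Reporter mRNA from a multiplexed TRANS system, measured by RT-PCR with fluorescent labelling and capillary electrophoresis, 24 hours after chemical exposure. Human HepG2 liver cells carried exogenous frog ER-Gal4 chimera; medium included 3 nM 6-alpha-fluorotestosterone; increases versus DMSO analysed.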

The subject of assay [8] is zebrafish Androgen Receptor (AR), gene 100005148. Put plainly: ATG_zfAR_XSP1: Attagene TRANS-FACTORIAL Multi-Species (XSP1) HepG2 Assay for zebrafish Androgen Receptor (AR) (AID 2283771). Summed up: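 Gain-of-signal versus DMSO was measured as reporter transcripts quantified by RT-PCR, fluorescent labelling and capillary electrophoresis after 24 h chemical exposure. The cells were HepG2 expressing a chimeric zebrafish AR-GAL4, co-stimulated with 3 nM 6-alpha-fluorotestosterone.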

Assay [9] relates to frog Estrogen Receptor (ESR1), gene 398734. Put plainly: ATG_frER1_XSP1: Attagene TRANS-FACTORIAL Multi-Species (XSP1) HepG2 Assay for frog Estrogen Receptor (ESR1) (AID 2283777). The essentials:
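HepG2 cells transiently transfected with GAL4-UAS reporter units and frog ER–Gal4 chimera were dosed for 24 h with 3 nM 6-alpha-fluorotestosterone present. Reporter mRNA was measured by RT-PCR and capillary electrophoresis; gain of signal fitted versus DMSO.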

For assay [10], the target named is zebrafish Estrogen Receptor (ESR1), esr1 (gene 259252) (UniProt P57717). Put plainly: ATG_zfER1_XSP1: Attagene TRANS-FACTORIAL Multi-Species (XSP1) HepG2 Assay for zebrafish Estrogen Receptor (ESR1) (AID 2283772). Summed up: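 HepG2 cells were transiently transfected with multiplexed GAL4-UAS reporter units driven by chimeric NR-GAL4 proteins, dosed for 24 h with 3 nM 6-alpha-fluorotestosterone present, and reporter mRNA quantified by RT-PCR and capillary electrophoresis versus DMSO.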
Sequence of zebrafish Estrogen Receptor (ESR1), esr1 (gene 259252) (P57717 whole entry, looked up, the tested form may be a part): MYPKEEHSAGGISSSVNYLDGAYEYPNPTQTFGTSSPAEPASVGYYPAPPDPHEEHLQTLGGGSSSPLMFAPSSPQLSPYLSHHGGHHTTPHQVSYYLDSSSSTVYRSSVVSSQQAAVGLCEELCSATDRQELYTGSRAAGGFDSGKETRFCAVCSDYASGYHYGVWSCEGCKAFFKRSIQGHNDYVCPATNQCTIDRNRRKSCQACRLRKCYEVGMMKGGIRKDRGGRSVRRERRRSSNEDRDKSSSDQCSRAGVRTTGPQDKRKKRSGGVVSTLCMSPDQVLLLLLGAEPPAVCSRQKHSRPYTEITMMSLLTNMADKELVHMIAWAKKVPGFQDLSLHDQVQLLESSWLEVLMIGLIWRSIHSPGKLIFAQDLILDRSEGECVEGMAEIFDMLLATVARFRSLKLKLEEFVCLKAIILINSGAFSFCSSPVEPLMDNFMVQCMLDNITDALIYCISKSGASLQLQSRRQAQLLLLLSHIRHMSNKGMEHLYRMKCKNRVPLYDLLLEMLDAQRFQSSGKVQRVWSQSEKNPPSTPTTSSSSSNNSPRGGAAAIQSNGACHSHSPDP

27 molecules from PubChem BioAssay (EPA / NIEHS) can be followed below.

Results filed as inconclusive are left out. Active and inactive are the calls of the source. Rule for the calls: active = hit-call score of the fitted dose curve at least 0.9, where 1 is the maximum; inconclusive = response in the unintended direction; inactive = score below 0.9.

Sequence of Luciferin 4-monooxygenase (Photinus pyralis) (P08659 whole entry, looked up): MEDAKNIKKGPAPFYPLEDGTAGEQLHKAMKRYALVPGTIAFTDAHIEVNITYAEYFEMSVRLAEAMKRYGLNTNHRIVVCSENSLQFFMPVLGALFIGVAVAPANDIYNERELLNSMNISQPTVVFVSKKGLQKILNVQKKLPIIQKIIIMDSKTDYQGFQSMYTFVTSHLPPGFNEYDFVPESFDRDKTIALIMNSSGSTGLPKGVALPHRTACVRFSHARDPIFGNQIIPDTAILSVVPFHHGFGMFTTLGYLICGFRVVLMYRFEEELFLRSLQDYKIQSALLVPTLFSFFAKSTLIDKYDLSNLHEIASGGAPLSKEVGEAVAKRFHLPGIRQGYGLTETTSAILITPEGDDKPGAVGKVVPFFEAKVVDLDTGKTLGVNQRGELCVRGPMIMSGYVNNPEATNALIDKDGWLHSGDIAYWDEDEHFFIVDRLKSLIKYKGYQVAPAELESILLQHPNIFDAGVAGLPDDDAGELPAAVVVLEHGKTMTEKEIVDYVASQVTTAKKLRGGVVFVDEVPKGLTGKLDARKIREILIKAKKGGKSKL

On to `Cn1cc[nH]c1=S`, for which the AC50 – broadly, the concentration giving half of the maximal activity seen – is 5.75 µM (active) in assay [1] and 7.98 µM (active) in assay [2]. Further, the outcome in [3] and in [4] was inactive.

Consider `OCCNCCO`, for which the AC50 in assay [1] was 20.2 µM (active); in assay [2], 15.4 µM (active). In addition, the result in assay [5] and in assay [4] was inactive.

Take `Cc1ccc(S(=O)(=O)NC(=O)NN2CCCCCC2)cc1`: the result in [3] and in assay [4] was inactive.

As for `O=C(O)c1cccc(C(=O)O)c1`, the molecule was called inactive in assay [5] and in [4].

As to `NC(=O)N(O)[C@@H]1COc2cc(OCc3ccccc3)ccc21`, in [3], the AC50 was 2.1 µM (active). Further, the outcome in assay [5] was inactive.

`O=C(O)c1ccc2c(c1)nc(C(=O)NC1CCN(C3CC3)CC1)n2Cc1cc(-c2ccc(Cl)s2)on1`: the AC50 is 18.6 µM (active) in assay [5] and 15.8 µM (active) in assay [4].

For `C=CCc1cc(S(=O)(=O)c2ccc(O)c(CC=C)c2)ccc1O`, in [3], the molecule was called inactive. The AC50 is 1.68 µM (active) in [6], 1.53 µM (active) in [7], 24.3 µM (active) in assay [5] and 24.5 µM (active) in [4].

Take `CCCCCCCC/C=C\CCCCCCCC(=O)OC[C@@H](O)[C@H]1OC[C@H](O)[C@H]1O`: in assay [5], the molecule was classed as inactive.

For the molecule `Cc1cccc(O)c1C`, the molecule was classed as inactive in assay [3] and in assay [4].

In the case of `O=C(NO)C1(NS(=O)(=O)c2ccc(Oc3ccc(F)cc3)cc2)CCOCC1`, the call in assay [3] was inactive. In addition, the AC50 in assay [5] is 38.5 µM (active); in [4] it was 50 µM (active).

As for `CC(C)CC(C)O` (stereo not given), the molecule was called inactive in assay [5] and in [4].

On to `NNC(=O)c1ccncc1`, for which the result in assay [3] and in assay [4] was inactive.

Turning to `Cc1nccn1-c1ccc(Sc2cccc(C3(C(N)=O)CCOCC3)c2)cc1`, the AC50 is 25.5 µM (active) in [5] and 24 µM (active) in assay [4].

Take `COS(C)(=O)=O`: the outcome in [3] and in [4] was inactive.

Regarding `CCc1ccc(O)c(C(C)(C)C)c1`, the outcome in assay [3] was inactive. The results for the AC50 in [5] and in assay [4] were 66.1 µM (active) and 70.5 µM (active), respectively.

For `C[C@@H](Oc1ccc(CNC(=O)c2cccnc2Oc2ccc3c(c2)OCO3)c(F)c1)C(=O)O`, the molecule was classed as inactive in [3] and in [4].

As to `OCC(CO)(CO)CO`, the molecule was classed as inactive in [5].

Take `CCCCCCCCN(C)C`: the molecule was called inactive in [5] and in assay [4].

As for `CC(C)C(=O)Nc1ccc([N+](=O)[O-])c(C(F)(F)F)c1`, the molecule was called inactive in assay [8], in assay [6] and in assay [9]. The AC50 in [5] was 55.2 µM (active).

In the case of `CCCC(CCC)C(=O)O`, the figures for the AC50 in assay [1], in [2] and in assay [4] were 91.1 µM (active), 69.6 µM (active) and 50 µM (active), respectively. Besides, in assay [5], the molecule was called inactive.

For `COc1cc(C(C)C)c2c(c1)S(=O)(=O)N(COc1cc(=O)n3cccc(OCCN4CCCCC4)c3n1)C2=O`, the values for the AC50 in assay [5] and in assay [4] were 22.3 µM (active) and 16.8 µM (active), respectively.

As for `O=S(=O)(O)c1ccc(N=Nc2c(O)ccc3cc(S(=O)(=O)O)ccc23)cc1`, the result in assay [5] was inactive.

On to `CC(C)CCCCCCOC(=O)C1CCCCC1C(=O)OCCCCCCC(C)C` (stereo not given), for which, in [5], the molecule was called inactive.

On to `O=C(O)c1cccc(C[C@@H]2COc3ccc(OCc4nc5cc(F)ccc5s4)cc3[C@@H]2O)c1`, for which the call in [5] and in [4] was inactive.

Take `O=S1(=O)CCCO1`: the outcome in assay [3], in [5] and in assay [4] was inactive.

In the case of `Cn1c(=O)c2[nH]cnc2n(C)c1=O`, the result in [5] was inactive.

For `CCN(CC)C(=S)SSC(=S)N(CC)CC`, the AC50 was 14.5 µM (active) in assay [1], 25.8 µM (active) in [5] and 26 µM (active) in [4]. Besides, in assay [10], the outcome was inactive.
